In the library only some 1.9% were active in any assay of this set; here they are far more common.
Ba/F3 V617F tox = reduced viability of JAK2V617F-dependent Ba/F3 cells, primary screen, JAK2V617F inhibitor project, cell-based, Ba/F3 EpoR-JAK2V617F, luminescence. ATP luminescence. inhibition, % at 5.6 µM. actives 1.1% (n = 220,000). AID 1446, 2008;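 active = inhibition above the campaign mean plus 3 SD over all tested compounds, cut at about 24% in these data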;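 also: cytokine-independent growth of Ba/F3 cells driven by EpoR plus mutant JAK2; 0% = DMSO-treated cells and 100% = JAK inhibitor I control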
KLF5 inhibitor = KLF5 expression inhibitors, primary screen, DLD-1 cells, luminescence | DLD-1 KLF5 promoter-luciferase reporter | inhibition, % at 5 µM | actives 0.23% (n = 290,000);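 active = inhibition above a per-plate limit of that plate's mean compound inhibition plus 3 SD, cut at about 60% in these data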;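 also: 0% = DMSO wells and 100% = LY294002 at 200 µM; higher means less KLF5 promoter-driven luciferase light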
IEC-6 cytotox = cytotoxicity in IEC-6 intestinal epithelial cells, primary screen, cytotoxicity control for KLF5 inhibitor project, cell-based, luminescence. IEC-6 cytotoxicity, luminescence viability. AID 1825, 2009. actives 0.78% (n = 290,000). inhibition, % at 5 µM;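 also: 0% = plate median of test compound wells and 100% = cytotoxic reference compound wells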
APP transl inh = inhibitors of APP translation via 5'UTR reporter, primary screen, APP 5'UTR luciferase, SH-SY5Y cells. SH-SY5Y APP 5'UTR-luciferase reporter, luminescence. inhibition, % at 2 µM. actives 0.82% (n = 190,000). AID 1285, 2008;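 active = inhibition above a set limit, derived from the sample mean plus 3 SD, cut at about 45% in these data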
BaF3 parental = parental Ba/F3 cell viability inhibition, counter-screen for JAK2V617F inhibitor project, murine pro-B, CellTiter-Glo luminescence; CellTiter-Glo ATP luminescence; inhibition, % at 5.6 µM; actives 1.1% (n = 220,000); AID 1486, 2009;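 active = inhibition above a per-campaign cutoff, the mean inhibition of all tested compounds plus 3 SD, cut at about 27% in these data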;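 also: 0% = DMSO wells and 100% = JAK Inhibitor I control wells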
IEC-6 tox confirm = cytotoxic compounds in IEC-6 epithelial cells, confirmation, cytotoxicity control, cell-based, luminescence; shares compounds with IEC-6 cytotox; IEC-6 rat intestinal epithelial viability; inhibition, % at 5 µM; actives 63% (n = 1,900);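 also: 0% = vehicle and 100% = reference cytotoxic drug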
* hit, by the source's call; . = not tested or not shown. Rule as the data show it, unless noted: active = inhibition above about 22%; inactive = the rest.

SMILES	Ba/F3 V617F tox	KLF5 inhibitor	IEC-6 cytotox	APP transl inh	BaF3 parental	IEC-6 tox confirm
C/C1=C\[C@@H](C)C/C=C/[C@H]2[C@@H]3O[C@]3(C)[C@@H](C)[C@H]3[C@H](Cc4c[nH]c5ccccc45)NC(=O)[C@]32C(=O)/C=C/C(=O)[C@@H]1O	65.2*	-7.2	90.6*	83.8*	63.0*	66.3*
COc1ccccc1N(CC(=O)NC1CCCCC1)C(=O)c1cnn(C(C)C)c1	1.1	-1.0	2.9	-12.5	0.8	.
Cc1ccccc1-n1c(O)c(C=Nc2ccc3c(c2)OCO3)c(=O)[nH]c1=O	4.1	2.5	1.9	-6.2	5.8	.
O=C1NC(=S)NC(=O)C1=Cc1cccn1-c1ccc(O)cc1	5.1	-16.9	0.3	1.2	11.8	.
COc1ccc(CNCCc2c[nH]c3ccccc23)c(OC)c1C	.	-15.3	14.4	.	.	.
CC[C@@]1(O)C(=O)OCc2c1cc1n(c2=O)Cc2cc3c(NC(=O)CN)cccc3nc2-1	93.8*	19.6	40.6*	.	78.5*	25.6*
COc1cc2c(cc1OC)[C@@H]1C(=O)c3ccc4c(c3O[C@@H]1CO2)C[C@H](C(C)C)O4	71.1*	28.0	34.6*	.	65.3*	24.8*
CC1=CC2/C=C(\C)CCC(O)C(O)/C=C/C(=O)C23C(=O)NC(CC(C)C)C3C1C (centres undefined)	88.8*	-11.0	38.7*	45.1*	49.2*	29.3*
O=c1[nH]c(=S)n(Cc2ccc(F)cc2)c(O)c1/C=N/N1CCCCC1	5.7	-8.6	-4.8	-11.2	2.9	.
O=c1c2ccccc2ncn1-c1ccc([N+](=O)[O-])c(C(F)(F)F)c1	-2.2	-44.0	5.5	2.6	1.1	.
C/C=C(\C)C(=O)N[C@@H](c1ccccc1)[C@@H](O)C(=O)O[C@H]1C[C@@]2(O)[C@@H](OC(=O)c3ccccc3)C3[C@](C)(C(=O)[C@H](O)C(=C1C)C2(C)C)[C@@H](O)C[C@H]1OC[C@@]31OC(C)=O (some centres undefined)	.	50.1	88.6*	.	.	69.8*
CC[n+]1c(/C=C/C=C/c2ccc(N(C)C)cc2)sc2ccccc21	99.3*	23.4	37.2*	.	91.9*	58.1*
O=c1[nH]c(=S)[nH]c(O)c1/C=N/N1CCOCC1	-0.7	8.9	-9.7	.	-3.1	.
CCCC[N+]12C3C[C@H](C4[C@H](O)[C@]5(C[C@@H]41)c1ccccc1N(C)[C@@H]35)[C@H](CC)[C@H]2O (some centres undefined)	.	-12.2	7.2	.	.	.
COc1cccc(OC)c1C1=NCC(=O)Nc2c1oc1ccc(Br)cc21	75.5*	35.5	34.1*	92.7*	39.4*	56.7*
CCCn1nc2ccccc2c1P(=O)(N1CCOCC1)N1CCOCC1	-3.2	13.3	-1.8	-2.2	2.6	.
COc1cc(C)c(CNCCc2c[nH]c3ccccc23)cc1C	.	-4.4	24.4*	.	.	0.4
